In PubChem BioAssay (EPA / NIEHS) one finds AC50 and outcome data, which are given here for four compounds.

Molecules are shown by their SMILES. Activity calls are given as the source filed them. The calls were made as follows: active = hit-call score of the fitted dose curve at least 0.9, where 1 is the maximum; inactive = score below 0.9.

What all share (settings): mRNA level, 48 h; actives raise or lower the signal
Read-out in test [1]: Lipoprotein lipase (LPL), LPL (gene 4023)
The experiment in a line: LTEA_HepaRG_LPL: Life Technologies and Expression Analysis (LTEA) Assay for Lipoprotein lipase (LPL) using HepaRG (AID 2283515). In a few lines: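 Read-out is LPL transcript level by qRT-PCR, normalized to three housekeeping genes and fitted bidirectionally against the DMSO control. Human HepaRG cells received chemicals for 48 h at up to 100 uM.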

Read-out in test [2]: MicroRNA 122 (MIR122), gene 406906
Briefly: LTEA_HepaRG_MIR122: Life Technologies and Expression Analysis (LTEA) Assay for MicroRNA 122 (MIR122) using HepaRG (AID 2283516). Also: the transcript read is the microRNA miR-122. In a few lines: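 HepaRG, 48 h exposure, 8-pt half-log from 100 uM, 0.5% DMSO; TaqMan qRT-PCR; bidirectional fit vs DMSO.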

Read-out in test [3]: MYC, MYC (gene 4609)
Briefly: LTEA_HepaRG_MYC: Life Technologies and Expression Analysis (LTEA) Assay for MYC using HepaRG (AID 2283518). In a few lines: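 Differentiated human HepaRG cells, plated 48 h then switched to serum-free induction medium, were exposed in duplicate for 48 h to 8-point half-log series up to 100 uM in 0.5% DMSO. MYC mRNA measured by qRT-PCR, normalized to ACTB/GAPDH/POLR2A.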

Read-out in test [4]: matrix metalloproteinase-3 (MMP3), MMP3 (gene 4314)
Briefly: LTEA_HepaRG_MMP3: Life Technologies and Expression Analysis (LTEA) Assay for matrix metalloproteinase-3 (MMP3) using HepaRG (AID 2283519). In a few lines:
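HepaRG, human; 48 h dosing, 8 conc. (max 100 uM, half-log), duplicate, 0.5% DMSO. Readout: MMP3 transcript by Fluidigm TaqMan qRT-PCR, ACTB/GAPDH/POLR2A-normalised. Gain or loss fitted vs DMSO.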

Read-out in test [5]: Paternally Expressed 10 (PEG10), PEG10 (gene 23089)
The experiment in a line: LTEA_HepaRG_PEG10: Life Technologies and Expression Analysis (LTEA) Assay for Paternally Expressed 10 (PEG10) using HepaRG (AID 2283520).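 As to AC50: PEG10 transcript by qRT-PCR normalised to ACTB GAPDH and POLR2A.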 In a few lines:
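Chemicals tested on HepaRG cells for 48 h, highest concentration 100 uM. PEG10 expression assessed by qRT-PCR relative to DMSO control.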

Read-out in test [6]: Protein phosphatase 2A (PPP2R4), PTPA (gene 5524)
The experiment in a line: LTEA_HepaRG_PPP2R4: Life Technologies and Expression Analysis (LTEA) Assay for Protein phosphatase 2A (PPP2R4) using HepaRG (AID 2283522). In a few lines:
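Gene-expression endpoint in HepaRG hepatic cells: 48 h treatment across eight half-log concentrations up to 100 uM in 0.5% DMSO. PPP2R4 mRNA by qRT-PCR, normalized to three endogenous control genes.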

Read-out in test [7]: solute carrier (SLC22A1), SLC22A1 (gene 6580)
The experiment in a line: LTEA_HepaRG_SLC22A1: Life Technologies and Expression Analysis (LTEA) Assay for solute carrier (SLC22A1) using HepaRG (AID 2283524). In a few lines: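 HepaRG (human liver line), 48 h dosing in serum-free induction medium; 8 conc., half-log down from 100 uM, 0.5% DMSO vehicle, duplicates. Endpoint: SLC22A1 mRNA, qRT-PCR, housekeeping-normalized; gain/loss fit vs DMSO.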

Read-out in test [8]: NAD(P)H dehydrogenase [quinone] 1 (NQO1), NQO1 (gene 1728)
Briefly: LTEA_HepaRG_NQO1: Life Technologies and Expression Analysis (LTEA) Assay for NAD(P)H dehydrogenase [quinone] 1 (NQO1) using HepaRG (AID 2283526). In a few lines:
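Human HepaRG hepatic cells received chemicals for 48 h in serum-free induction medium with 0.5% DMSO, up to 100 uM. Expression was assessed by TaqMan qRT-PCR against housekeeping controls and fitted bidirectionally against DMSO.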

Read-out in test [9]: Nuclear factor erythroid 2-related factor 2 (Homo sapiens) (UniProt Q16236)
Briefly: LTEA_HepaRG_NFE2L2: Life Technologies and Expression Analysis (LTEA) Assay for Nuclear factor erythroid 2-related factor 2 (NFE2L2) Transcription Factor using HepaRG (AID 2283527).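 As to outcome: TaqMan qRT-PCR transcript level normalised to ACTB GAPDH and POLR2A housekeeping genes.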 In a few lines: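 Transcript level of NFE2L2 is the read-out, measured by microfluidic TaqMan qRT-PCR and normalized to three housekeeping genes. Human HepaRG cultures received test chemical for 48 h at up to 100 uM in half-log steps. Gain or loss of signal is fitted relative to 0.5% DMSO.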

Read-out in test [10]: succinate dehydrogenase complex iron sulfur subunit B (SDHB), SDHB (gene 6390)
The experiment in a line: LTEA_HepaRG_SDHB: Life Technologies and Expression Analysis (LTEA) Assay for succinate dehydrogenase complex iron sulfur subunit B (SDHB) using HepaRG (AID 2283528). In a few lines:
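HepaRG, 48 h exposure, 8-pt half-log series from 100 uM in 0.5% DMSO, duplicates. Readout: SDHB mRNA by Fluidigm qRT-PCR vs housekeeping genes; bidirectional fit relative to DMSO.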

Read-out in test [11]: Signal transducer and activator of transcription 3 (Homo sapiens) (UniProt P40763)
Briefly: LTEA_HepaRG_STAT3: Life Technologies and Expression Analysis (LTEA) Assay for Signal transducer and activator of transcription (STAT3) using HepaRG (AID 2283529). In a few lines: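 Read-out is STAT3 mRNA level by qRT-PCR, normalized to three housekeeping genes, in human HepaRG liver cells treated for 48 h. Concentrations ran from 100 uM downward in half-log steps; curves were fitted for gain or loss relative to 0.5% DMSO.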

Read-out in test [12]: solute carrier (SLCO1B1), SLCO1B1 (gene 10599)
The experiment in a line: LTEA_HepaRG_SLCO1B1: Life Technologies and Expression Analysis (LTEA) Assay for solute carrier (SLCO1B1) using HepaRG (AID 2283530). In a few lines: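 Differentiated human HepaRG cells, plated 48 h, switched to serum-free induction medium and exposed in duplicate for 48 h to 8 half-log concentrations (top 100 uM) in 0.5% DMSO. SLCO1B1 mRNA by TaqMan qRT-PCR, normalized to ACTB/GAPDH/POLR2A.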

Read-out in test [13]: sulfotransferase 2A1 (SULT2A1), SULT2A1 (gene 6822)
Briefly: LTEA_HepaRG_SULT2A1: Life Technologies and Expression Analysis (LTEA) Assay for sulfotransferase 2A1 (SULT2A1) using HepaRG (AID 2283531). In a few lines:
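Differentiated human HepaRG cells in serum-free induction medium were exposed for 48 h to eight half-log concentrations (top 100 uM, 0.5% DMSO). SULT2A1 mRNA was measured by qRT-PCR, normalized to ACTB, GAPDH and POLR2A, and fitted bidirectionally against DMSO.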

Read-out in test [14]: Transforming Growth Factor (TGFA), TGFA (gene 7039)
Briefly: LTEA_HepaRG_TGFA: Life Technologies and Expression Analysis (LTEA) Assay for Transforming Growth Factor (TGFA) using HepaRG (AID 2283532). In a few lines:
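HepaRG (human liver line), 48 h exposure, 8 conc. half-log down from 100 uM, 0.5% DMSO vehicle, duplicates; serum-free induction medium. TGFA mRNA by TaqMan qRT-PCR, ACTB/GAPDH/POLR2A normalization; gain/loss fit vs DMSO.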

Read-out in test [15]: Transforming Growth Factor (TGFB1), TGFB1 (gene 7040)
Briefly: LTEA_HepaRG_TGFB1: Life Technologies and Expression Analysis (LTEA) Assay for Transforming Growth Factor (TGFB1) Transporter using HepaRG (AID 2283533). In a few lines: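 Differentiated human HepaRG cells in serum-free induction medium were exposed in duplicate for 48 h to eight concentrations (top 100 uM, half-log steps, 0.5% DMSO). TGFB1 mRNA was quantified by qRT-PCR, normalized to ACTB, GAPDH, POLR2A, and fitted bidirectionally against DMSO.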

Read-out in test [16]: TIMP1, TIMP1 (gene 7076)
Briefly: LTEA_HepaRG_TIMP1: Life Technologies and Expression Analysis (LTEA) Assay for TIMP1 using HepaRG (AID 2283534).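 As to outcome: TaqMan qRT-PCR signal normalized to ACTB GAPDH and POLR2A housekeeping genes.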 In a few lines:
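Differentiated human HepaRG cells in serum-free induction medium were exposed 48 h to chemicals (8 half-log concentrations, top 100 uM, 0.5% DMSO). TIMP1 mRNA was quantified by TaqMan qRT-PCR, normalized to ACTB/GAPDH/POLR2A; bidirectional fit versus DMSO.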

Read-out in test [17]: Phosphatase and tensin (PTEN), PTEN (gene 5728)
Briefly: LTEA_HepaRG_PTEN: Life Technologies and Expression Analysis (LTEA) Assay for Phosphatase and tensin (PTEN) using HepaRG (AID 2283523). In a few lines:
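Read-out is PTEN transcript level by multiplexed TaqMan qRT-PCR after 48 h chemical treatment of human HepaRG cultures in serum-free induction medium. Concentrations spanned 100 uM downward in half-log steps, 0.5% DMSO throughout; activity fitted in both directions against vehicle.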

Read-out in test [18]: Pyruvate Dehydrogenase Kinase 4 (PDK4), PDK4 (gene 5166)
Briefly: LTEA_HepaRG_PDK4: Life Technologies and Expression Analysis (LTEA) Assay for Pyruvate Dehydrogenase Kinase 4 (PDK4) using HepaRG (AID 2283525). In a few lines: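 In this multiplexed human HepaRG expression assay, cells are treated 48 h with test chemicals across an eight-point range starting at 100 uM. PDK4 mRNA changes, normalized to ACTB/GAPDH/POLR2A, are fitted in both directions relative to vehicle.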

Signal transducer and activator of transcription 3 (Homo sapiens), sequence (P40763 whole entry, looked up): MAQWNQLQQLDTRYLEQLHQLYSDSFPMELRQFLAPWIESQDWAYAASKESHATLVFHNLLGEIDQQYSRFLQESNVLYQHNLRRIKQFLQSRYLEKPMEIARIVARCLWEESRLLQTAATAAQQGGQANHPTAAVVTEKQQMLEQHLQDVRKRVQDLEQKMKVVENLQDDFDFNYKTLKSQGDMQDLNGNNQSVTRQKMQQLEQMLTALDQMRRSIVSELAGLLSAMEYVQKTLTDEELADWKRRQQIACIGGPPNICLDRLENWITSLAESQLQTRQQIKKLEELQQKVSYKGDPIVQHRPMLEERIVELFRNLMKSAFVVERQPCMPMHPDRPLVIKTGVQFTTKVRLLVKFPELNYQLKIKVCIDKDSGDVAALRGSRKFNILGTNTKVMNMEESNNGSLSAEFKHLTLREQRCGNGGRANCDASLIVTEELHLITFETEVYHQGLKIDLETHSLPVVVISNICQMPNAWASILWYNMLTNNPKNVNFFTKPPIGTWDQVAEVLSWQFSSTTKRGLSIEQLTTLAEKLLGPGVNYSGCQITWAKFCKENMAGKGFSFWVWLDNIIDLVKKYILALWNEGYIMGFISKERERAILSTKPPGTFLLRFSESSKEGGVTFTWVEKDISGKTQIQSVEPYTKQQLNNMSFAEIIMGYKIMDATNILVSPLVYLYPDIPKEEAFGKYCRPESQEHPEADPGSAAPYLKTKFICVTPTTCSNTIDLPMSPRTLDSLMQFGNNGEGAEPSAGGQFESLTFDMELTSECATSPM
Nuclear factor erythroid 2-related factor 2 (Homo sapiens), sequence (Q16236 whole entry, looked up): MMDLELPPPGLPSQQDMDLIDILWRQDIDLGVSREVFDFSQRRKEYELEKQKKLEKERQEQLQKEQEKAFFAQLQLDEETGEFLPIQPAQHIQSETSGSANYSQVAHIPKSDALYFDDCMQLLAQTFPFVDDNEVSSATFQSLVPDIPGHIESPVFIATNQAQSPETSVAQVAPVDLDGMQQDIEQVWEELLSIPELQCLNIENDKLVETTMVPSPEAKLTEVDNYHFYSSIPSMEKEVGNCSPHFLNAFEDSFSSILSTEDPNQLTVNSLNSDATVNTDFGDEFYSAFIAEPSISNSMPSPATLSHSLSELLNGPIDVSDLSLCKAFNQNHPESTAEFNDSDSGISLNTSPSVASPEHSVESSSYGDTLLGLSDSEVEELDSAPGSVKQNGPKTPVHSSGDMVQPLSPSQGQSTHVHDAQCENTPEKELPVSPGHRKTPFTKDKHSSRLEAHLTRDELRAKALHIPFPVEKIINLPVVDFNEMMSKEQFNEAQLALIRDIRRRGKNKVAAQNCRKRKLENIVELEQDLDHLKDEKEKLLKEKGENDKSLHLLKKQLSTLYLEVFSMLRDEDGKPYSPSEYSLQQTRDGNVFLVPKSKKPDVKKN

For orientation: AC50 means the concentration at which the activity in the assay is half-maximal. For the compound `Cc1oc2c(NC(=O)c3c(Cl)cccc3Cl)cccc2c1C(C)(C)O`, the AC50 is 14 µM (active) in test [1]; 38.6 µM (active) in [2]; 50 µM (active) in test [3]; 3.27 µM (active) in test [5]; 50 µM (active) in [7]; 79 µM (active) in test [9]. The values for the AC50 in test [12], in test [13] and in test [15] were 54 µM (active), 68.1 µM (active) and 50 µM (active), respectively. The compound was classed as inactive in test [4], in [6], in test [8], in [10], in test [11] and in test [14]. Moreover, the compound was classed as inactive in test [16].
On to `COc1ccc2cc(S(=O)(=O)N[C@H](CC(=O)N[C@H](Cc3ccc(CN4[C@H](C)CCC[C@@H]4C)cc3)C(=O)N(C)C(C)C)c3ccc4c(c3)OCO4)ccc2c1`, for which the AC50 is 24.1 µM (active) in [1]; 11.4 µM (active) in [2]; 24.7 µM (active) in test [3]; 11.5 µM (active) in test [5]; 34.3 µM (active) in test [6]; 15 µM (active) in test [17]. Further, the half-maximal activity concentration (AC50) was 26.4 µM (active) in test [7]; 86.6 µM (active) in test [18]; 21.8 µM (active) in test [9]; 22 µM (active) in [10]; 12.4 µM (active) in test [11]; 26.3 µM (active) in test [12]. Also, the AC50 was 75.2 µM (active) in test [13], 25.3 µM (active) in test [14], 12.8 µM (active) in test [15] and 30.8 µM (active) in test [16]. Further, the result in [8] was inactive.
Consider `CC(=O)N1CCN(c2ccc(OC[C@H]3CO[C@](Cn4ccnc4)(c4ccc(Cl)cc4Cl)O3)cc2)CC1`, for which the AC50 was 86.3 µM (active) in test [1]; 13.3 µM (active) in test [2]; 42.5 µM (active) in [5]; 76.6 µM (active) in test [6]; 78.8 µM (active) in test [17]; 13.3 µM (active) in [7]. Besides, the AC50 in [18] was 11 µM (active); in test [9], 12 µM (active); in test [10] it was 30.8 µM (active); in test [11] it was 35 µM (active); in test [12], 22.8 µM (active); in test [13], 12.2 µM (active). For the same compound, the AC50 in [14] was 12.1 µM (active); in test [15] it was 90.9 µM (active); in test [16] it was 83.1 µM (active). In addition, the compound was called inactive in test [8].
Take `O=C1O[C@H]([C@@H](O)CO)C(O)=C1O`: the outcome in test [1], in test [2], in [5], in test [6], in [7] and in test [8] was inactive. Besides, the compound was called inactive in test [9], in test [10], in test [12], in test [13], in test [14] and in test [15]. In addition, the result in test [16] was inactive.
